Shown are actives, neighbours in structure and some others; about 27% of the full set was active somewhere.
CYP2C19 activ: human CYP2C19 activators, primary screen, biochemical, luminescence; recombinant CYP2C19, luciferin-H EGE luminescence; active compounds read high; 0 = fully inhibited enzyme, 1 = untreated enzyme; activation factor at 5 µM; Cytochrome P450 2C19 (Homo sapiens), P33261; 96,000 tested, under 10 active;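 active means activation factor of at least 2 at 5 µM in the primary screen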;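 further: 0 = wells with 2.5 mM tranylcypromine and 1 = vehicle-only wells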
CYP2C9 act: human CYP2C9 activators, primary screen, biochemical, luminescence. activation factor at 5 µM. Cytochrome P450 2C9 (Homo sapiens), P11712. recombinant CYP2C9, luciferin-H conversion; active compounds read high; factor 1 = untreated enzyme, 0 = blocked. hit rate 1.4% among 96,000;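 active means activation factor of 2 or more for CYP2C9 at a 5 µM dose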;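 further: 0 = sulfaphenazole-blocked wells and 1 = vehicle-only wells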
Target sequence (P11712 whole entry, looked up): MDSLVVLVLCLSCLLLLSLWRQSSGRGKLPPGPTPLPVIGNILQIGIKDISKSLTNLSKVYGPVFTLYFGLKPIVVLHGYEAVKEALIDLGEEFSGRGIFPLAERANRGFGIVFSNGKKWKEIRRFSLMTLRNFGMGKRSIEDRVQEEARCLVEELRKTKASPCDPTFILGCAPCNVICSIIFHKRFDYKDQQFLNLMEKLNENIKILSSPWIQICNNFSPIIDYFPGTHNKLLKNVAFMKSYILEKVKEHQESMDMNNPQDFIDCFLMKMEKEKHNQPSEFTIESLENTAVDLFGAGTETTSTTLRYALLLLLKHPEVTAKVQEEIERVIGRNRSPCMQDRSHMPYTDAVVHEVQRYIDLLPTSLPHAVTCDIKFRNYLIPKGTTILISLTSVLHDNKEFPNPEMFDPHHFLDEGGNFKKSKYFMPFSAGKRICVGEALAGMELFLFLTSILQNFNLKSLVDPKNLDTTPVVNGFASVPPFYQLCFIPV
CYP2C9 inhib: blockers of cytochrome P450 2C9 activity – biochemical, luminescence, ADME assay, primary screen; P11712; CYP2C9 Supersomes, luciferin-H conversion; inhibition, % at 5 µM; hit rate 20% among 96,000; AID 777, 2007;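 active means blocking of liver enzyme CYP2C9 beyond about 50% at 5 µM, limit read from the data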
Cav3 T inh: Cav3.2 calcium influx blockers – cell-based, Fluo-4 calcium fluorescence, FDSS, MLSMR library, primary screen; Cav3.2-expressing cells; active compounds read low; B-score at 10 µM; hit rate 4% among 100,000; AID 449739, 2010;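 active means single-dose well whose peak fluorescence ratio is a statistical outlier from its plate by either plate-standardised score or position-corrected B-score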
CYP2C19 inhib: blockers of cytochrome P450 2C19 activity – biochemical, luminescence, ADME assay, primary screen. P33261. CYP2C19 Supersomes, luciferin-H EGE luminescence, 30 min. inhibition, % at 5 µM. hit rate 21% among 96,000. AID 778, 2007;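 active means CYP2C19 inhibition above a set limit at 5 µM in the primary screen, cut at about 50% in these data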;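 further: plate controls were negative control wells for no effect and 2.5 mM tranylcypromine positive control for full effect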
Pyk2 oligo antag: antagonists of Pyk2 self-association, primary screen, Q293 cells, FERM NanoBiT luminescence, HTS | hit rate 0.83% among 99,000 | Protein-tyrosine kinase 2-beta (Homo sapiens), Q14289 | active compounds read low | z-score (the deposit names both 25 µM and 10 µM) | AID 1347419, 2020;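 active means Z-score of -3 or lower, scaled per plate to the spread of control and sample wells; inactive means z-score above -3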;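 further: negative z-score means lost luminescence so less FERM oligomerization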
An asterisk follows results filed as active; . = no result given.

SMILES | CYP2C19 activ | CYP2C9 act | CYP2C9 inhib | Cav3 T inh | CYP2C19 inhib | Pyk2 oligo antag
CCn1c(SCC(=O)NCCOC)nc2sc(C)c(C)c2c1=O | 1.1 | 1.1 | -12 | 0.85 | -9 | .
Cc1nc(C)n(C(C)CC(=O)O)n1 (configuration not stated) | . | . | . | -0.031 | . | 0.59
CC(C)Cc1ccc(C(C)C(=O)Nc2nccs2)cc1 (configuration not stated) | 0.5 | 0.3 | 68* | -1.9 | 51* | -1.5
C=C(C)Cn1c(Sc2nc3ccccc3[nH]2)nc2c1c(=O)[nH]c(=O)n2C | 0.1 | 0.7 | 33 | 0.46 | 88* | 0.68
Cc1cccc(-n2c(C)cc(/C=N/O)c2C)c1 | . | . | . | . | . | 0.13
Cc1ccc(NC(=O)CS(=O)(=O)c2cn(C)c3ccccc23)c(C)c1 | . | . | . | 0.14 | . | .
Clc1ccc(OCCN2CCN(c3ncnc4sccc34)CC2)cc1 | 0.2 | 0.4 | 56* | -1.2 | 84* | 1
Cc1ccc(OC(=O)c2oc3ccc(F)cc3c2C)c(C)c1 | 0.7 | 1 | 0 | 0.32 | 30 | -0.06
CCOC(=O)N1CCN(C(=O)c2ccc(NC(=O)c3ccc(C)cc3)cc2)CC1 | 0.5 | 0.3 | 70* | -0.54 | 48 | -1
CC1(CC(=O)O)SC(=O)NC1=O (configuration not stated) | 1.1 | 1.4 | -36 | . | -15 | 0.09
O=C(c1ccc(Br)o1)N1CCN(c2ccc3nnc(-c4ccc(F)cc4)n3n2)CC1 | 0.8 | 0.3 | 67* | 0.52 | 16 | .
C/C(=N\Nc1ccc([N+](=O)[O-])cc1)c1cccc(N)c1 | 0.1 | 0.6 | 40 | 0.35 | 90* | -2.2
Cc1ccc(N2C(N)=C(C#N)C(c3cccnc3)C3=C2CCCC3=O)cc1 (configuration not stated) | 0.9 | 0.6 | 36 | 3 | 14 | -0.47
Clc1ccccc1Sc1cnc2ccccc2n1 | 0.8 | 1 | 4 | -0.4 | 16 | -0.11
O=C(c1ccc(Br)o1)N1CCCc2ccccc21 | . | . | . | 0.16 | . | -0.58
COc1cccc(OCC(=O)Nc2ccc(OC)c(OC)c2)c1 | 0.5 | 0.9 | 13 | 0.69 | 51* | 0.61
CC1=C(n2ccnc2)CCC1=O | . | . | . | -0.73 | . | .
Cc1ccc(N(C(=O)C2CCCC2)C2C=CS(=O)(=O)C2)cc1C (configuration not stated) | 0.9 | 0.9 | 5 | 0.26 | 10 | -0.49
Cc1nc2c([nH]1)C1(CCN(Cc3ccccc3)CC1)C(C#N)=C(N)O2 | 0.8 | 0.9 | 14 | 0.054 | 18 | -0.12
Cc1cccc(-c2c3c(=O)n(C)c(=O)n(C)c3cn2C(C)C)c1 | 0.8 | 0.4 | 57* | 0.71 | 22 | 0.24
Cn1ccnc1SCC(=O)Nc1ccc(Oc2ccccc2)cc1 | 0.1 | 0.3 | 71* | 0.56 | 88* | 0.42
CCc1ccc2[nH]c(=O)c(CN(Cc3ccccc3OC)Cc3nnnn3Cc3ccco3)cc2c1 | 0.4 | 0 | 96* | -0.19 | 58* | 1.8
Cc1cc(S(=O)(=O)NCCCN2CCOCC2)ccc1F | 0.7 | 1.1 | -7 | 0.012 | 29 | 0.09
COc1ccc(Cn2c(CCCO)nc3ccccc32)cc1OC | 0.1 | 0.4 | 59* | 0.95 | 91* | 0.97
Cc1nnc(-c2cnn(C)c2N)n1Cc1ccccc1 | 0.9 | 0.8 | 16 | -5.1* | 9 | -0.02
COc1ccc(CC(=O)Nc2nc(C)cs2)cc1OC | 0.4 | 0.7 | 30 | 0.42 | 60* | 1.4

High-throughput results (PubChem BioAssay)
